Holding throughout (assay): DAPPL (digital affinity profiling via proximity ligation, sequencing); 10 mM Tris-HCl pH 7.5, 50 mM NaCl, 1 mM DTT, 4% glycerol, room temperature, 30 min; GST-TFs on glutathione beads, 16-mer random dsDNA library, 0.1% formaldehyde crosslink after washing; high values mean tight binding
One assay addresses T1, FEV (Homo sapiens, UniProt Q99581 1-238).
T1 sequence: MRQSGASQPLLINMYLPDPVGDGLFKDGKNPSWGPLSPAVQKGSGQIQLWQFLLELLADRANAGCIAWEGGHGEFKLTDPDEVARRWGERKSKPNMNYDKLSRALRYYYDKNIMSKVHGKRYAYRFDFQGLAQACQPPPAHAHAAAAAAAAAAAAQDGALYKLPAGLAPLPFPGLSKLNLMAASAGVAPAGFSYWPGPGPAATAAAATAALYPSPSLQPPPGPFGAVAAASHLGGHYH
Conditions: protein: recombinant; tags: N-terminal GST; dsDNA, one strand shown. In a few lines:
(§1)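 Binding signal is each hexamer's read frequency for a factor divided by its frequency in the tag-only sample. The factors were GST-fused human transcription factors from yeast, captured on glutathione beads, DNA-barcoded and pooled with that sample. Pools were incubated with 200 nmole of a random double-stranded 16-mer DNA library in Tris/NaCl/DTT/glycerol buffer at room temperature for 30 min, then washed, crosslinked with 0.1% formaldehyde, proximity-ligated with BsaI/T4 ligase (1 h, 37 °C), PCR-amplified and sequenced on an Illumina NextSeq500.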

The target of a further assay is ETV5 (Homo sapiens, UniProt P41161 1-510). The conditions noted are these: protein: recombinant; tags: N-terminal GST; dsDNA, one strand shown. In a few lines: as §1
The target of another assay is HSF1 (Homo sapiens, UniProt Q00613 1-529). The conditions noted are these: protein: recombinant; tags: N-terminal GST; chain copies: 3; dsDNA, one strand shown. In a few lines:
as §1

For another assay, the target named is T2, SPIC (Homo sapiens, UniProt Q8N5J4 1-248).
T2 sequence: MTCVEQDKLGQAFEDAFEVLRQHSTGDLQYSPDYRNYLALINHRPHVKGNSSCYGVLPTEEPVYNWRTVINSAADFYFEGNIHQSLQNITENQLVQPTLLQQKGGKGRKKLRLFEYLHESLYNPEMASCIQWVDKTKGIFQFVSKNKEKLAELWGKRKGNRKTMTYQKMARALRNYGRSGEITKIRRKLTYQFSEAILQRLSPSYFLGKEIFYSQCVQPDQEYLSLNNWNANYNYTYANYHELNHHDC
Conditions: protein: recombinant; tags: N-terminal GST; dsDNA, one strand shown. In a few lines:
as §1

A further assay concerns the target ELF4 (Homo sapiens, UniProt Q99607 1-663). Conditions: protein: recombinant; tags: N-terminal GST; dsDNA, one strand shown. The essentials: as §1
The target in the next assay is T3, ELK4 (Homo sapiens, UniProt P28324-2 1-405).
T3 sequence: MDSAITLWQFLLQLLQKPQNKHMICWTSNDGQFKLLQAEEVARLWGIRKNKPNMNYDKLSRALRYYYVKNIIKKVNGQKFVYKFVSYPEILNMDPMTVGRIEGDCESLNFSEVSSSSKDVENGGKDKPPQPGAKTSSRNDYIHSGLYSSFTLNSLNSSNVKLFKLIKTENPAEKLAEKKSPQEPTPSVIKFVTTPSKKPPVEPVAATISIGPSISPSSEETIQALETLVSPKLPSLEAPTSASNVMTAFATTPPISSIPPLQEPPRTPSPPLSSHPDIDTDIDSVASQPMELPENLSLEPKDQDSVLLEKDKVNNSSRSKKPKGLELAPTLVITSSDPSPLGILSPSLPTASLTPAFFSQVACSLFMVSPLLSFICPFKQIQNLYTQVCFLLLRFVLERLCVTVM
The conditions noted are these: protein: recombinant; tags: N-terminal GST; dsDNA, one strand shown. The essentials: as §1

A further assay deals with T4, ETV2 (Homo sapiens, UniProt O00321 1-342).
T4 sequence: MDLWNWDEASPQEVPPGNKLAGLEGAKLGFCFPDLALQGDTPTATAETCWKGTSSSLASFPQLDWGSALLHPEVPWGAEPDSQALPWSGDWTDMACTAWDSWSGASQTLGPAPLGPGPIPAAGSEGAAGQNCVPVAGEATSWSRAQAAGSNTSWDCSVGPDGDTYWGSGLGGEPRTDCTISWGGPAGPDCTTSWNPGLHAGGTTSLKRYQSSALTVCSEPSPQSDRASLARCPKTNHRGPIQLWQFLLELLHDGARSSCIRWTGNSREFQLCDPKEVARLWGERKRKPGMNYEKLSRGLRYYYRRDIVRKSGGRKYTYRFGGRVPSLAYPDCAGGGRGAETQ
Conditions: protein: recombinant; tags: N-terminal GST; dsDNA, one strand shown. The essentials: as §1

Another assay addresses T5, ELF3 (Homo sapiens, UniProt P78545 1-371).
T5 sequence: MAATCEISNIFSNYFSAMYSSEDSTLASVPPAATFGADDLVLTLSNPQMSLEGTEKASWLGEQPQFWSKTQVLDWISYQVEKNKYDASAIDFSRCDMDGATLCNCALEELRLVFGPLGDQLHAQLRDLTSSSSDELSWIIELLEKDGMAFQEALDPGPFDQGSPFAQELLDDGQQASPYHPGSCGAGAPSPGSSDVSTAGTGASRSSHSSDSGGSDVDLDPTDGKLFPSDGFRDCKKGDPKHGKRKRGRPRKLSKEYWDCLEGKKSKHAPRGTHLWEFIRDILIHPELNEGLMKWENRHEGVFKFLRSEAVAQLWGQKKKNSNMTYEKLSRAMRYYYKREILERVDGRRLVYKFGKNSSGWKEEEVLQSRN
The conditions noted are these: protein: recombinant; tags: N-terminal GST; dsDNA, one strand shown. The essentials:
as §1

The next assay deals with CRX (Homo sapiens, UniProt O43186 1-299). The conditions noted are these: protein: recombinant; tags: N-terminal GST; dsDNA, one strand shown. In a few lines: as §1
For another assay, the target named is ETV1 (Homo sapiens, UniProt P50549 1-477). The conditions noted are these: protein: recombinant; tags: N-terminal GST; dsDNA, one strand shown. The essentials:
as §1

The next assay addresses T6, ERF (Homo sapiens, UniProt P50548 1-548).
T6 sequence: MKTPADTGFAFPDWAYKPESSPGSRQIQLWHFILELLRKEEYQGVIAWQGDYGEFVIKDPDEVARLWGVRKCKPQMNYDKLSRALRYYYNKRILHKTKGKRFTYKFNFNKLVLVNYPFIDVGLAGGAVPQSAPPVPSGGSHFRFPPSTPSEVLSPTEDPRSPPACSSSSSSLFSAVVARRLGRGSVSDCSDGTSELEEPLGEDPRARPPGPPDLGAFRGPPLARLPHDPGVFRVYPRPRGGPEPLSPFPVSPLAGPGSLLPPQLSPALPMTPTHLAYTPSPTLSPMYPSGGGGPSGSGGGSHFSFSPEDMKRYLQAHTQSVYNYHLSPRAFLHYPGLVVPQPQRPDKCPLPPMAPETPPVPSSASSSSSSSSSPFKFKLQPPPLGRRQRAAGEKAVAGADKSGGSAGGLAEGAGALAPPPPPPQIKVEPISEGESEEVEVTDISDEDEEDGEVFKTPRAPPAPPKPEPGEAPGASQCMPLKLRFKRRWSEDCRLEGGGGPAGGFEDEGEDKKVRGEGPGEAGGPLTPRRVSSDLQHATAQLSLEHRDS
Conditions: protein: recombinant; tags: N-terminal GST; dsDNA, one strand shown. In a few lines:
as §1

Another assay deals with T7, ETV3L (Homo sapiens, UniProt Q6ZN32 1-361).
T7 sequence: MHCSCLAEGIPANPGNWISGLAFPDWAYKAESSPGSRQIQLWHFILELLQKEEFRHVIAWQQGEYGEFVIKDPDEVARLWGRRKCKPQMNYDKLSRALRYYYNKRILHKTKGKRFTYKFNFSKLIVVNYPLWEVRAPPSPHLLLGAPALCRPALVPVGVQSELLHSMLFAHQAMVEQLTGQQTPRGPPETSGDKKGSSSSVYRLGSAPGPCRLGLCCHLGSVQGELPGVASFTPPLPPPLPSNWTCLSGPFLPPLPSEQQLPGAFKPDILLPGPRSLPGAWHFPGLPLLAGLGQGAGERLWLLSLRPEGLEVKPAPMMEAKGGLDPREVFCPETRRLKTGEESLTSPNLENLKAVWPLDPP
Conditions: protein: recombinant; tags: N-terminal GST; dsDNA, one strand shown. In a few lines: as §1

In the next assay the target is T8, ETS2 (Homo sapiens, UniProt P15036 1-469).
T8 sequence: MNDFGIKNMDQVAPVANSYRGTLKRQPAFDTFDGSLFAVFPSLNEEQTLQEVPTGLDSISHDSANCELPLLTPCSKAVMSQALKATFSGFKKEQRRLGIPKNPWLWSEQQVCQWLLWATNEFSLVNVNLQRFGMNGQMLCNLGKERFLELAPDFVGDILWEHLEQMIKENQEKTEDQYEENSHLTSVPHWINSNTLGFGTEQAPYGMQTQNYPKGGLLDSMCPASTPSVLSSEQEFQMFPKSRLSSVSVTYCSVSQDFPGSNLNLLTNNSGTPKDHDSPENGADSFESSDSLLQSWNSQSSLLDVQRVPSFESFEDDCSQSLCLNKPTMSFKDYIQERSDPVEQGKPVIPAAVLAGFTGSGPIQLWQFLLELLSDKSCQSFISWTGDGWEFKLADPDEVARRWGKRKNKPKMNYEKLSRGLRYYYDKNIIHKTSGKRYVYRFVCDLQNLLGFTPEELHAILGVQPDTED
Conditions: protein: recombinant; tags: N-terminal GST; dsDNA, one strand shown. The essentials:
as §1

The target in the next assay is T9, SPDEF (Homo sapiens, UniProt O95238 1-335).
T9 sequence: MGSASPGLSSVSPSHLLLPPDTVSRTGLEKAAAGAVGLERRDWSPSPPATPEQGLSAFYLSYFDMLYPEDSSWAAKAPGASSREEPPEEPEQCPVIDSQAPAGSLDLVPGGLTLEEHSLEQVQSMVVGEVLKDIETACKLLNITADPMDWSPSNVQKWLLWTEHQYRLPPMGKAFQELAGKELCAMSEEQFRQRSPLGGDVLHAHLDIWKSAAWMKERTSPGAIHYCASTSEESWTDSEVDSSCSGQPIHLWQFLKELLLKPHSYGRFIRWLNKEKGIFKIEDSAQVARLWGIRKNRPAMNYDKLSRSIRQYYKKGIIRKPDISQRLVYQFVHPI
Conditions: protein: recombinant; tags: N-terminal GST; dsDNA, one strand shown. The essentials:
as §1

A further assay addresses T10, ETV7 (Homo sapiens, UniProt Q9Y603 1-341).
T10 sequence: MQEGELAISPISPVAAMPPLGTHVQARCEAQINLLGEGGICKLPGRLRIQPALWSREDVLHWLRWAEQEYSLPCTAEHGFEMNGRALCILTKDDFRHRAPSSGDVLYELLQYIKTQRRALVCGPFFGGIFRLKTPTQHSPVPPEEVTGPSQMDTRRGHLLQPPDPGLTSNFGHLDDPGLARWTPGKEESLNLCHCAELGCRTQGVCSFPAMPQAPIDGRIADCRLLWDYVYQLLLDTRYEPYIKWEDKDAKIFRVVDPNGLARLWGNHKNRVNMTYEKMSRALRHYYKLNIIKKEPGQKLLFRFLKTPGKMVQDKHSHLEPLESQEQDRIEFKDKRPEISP
Conditions: protein: recombinant; tags: N-terminal GST; dsDNA, one strand shown. The essentials:
as §1

The next assay concerns the target T11, ELF5 (Homo sapiens, UniProt Q9UKW6-2 1-255).
T11 sequence: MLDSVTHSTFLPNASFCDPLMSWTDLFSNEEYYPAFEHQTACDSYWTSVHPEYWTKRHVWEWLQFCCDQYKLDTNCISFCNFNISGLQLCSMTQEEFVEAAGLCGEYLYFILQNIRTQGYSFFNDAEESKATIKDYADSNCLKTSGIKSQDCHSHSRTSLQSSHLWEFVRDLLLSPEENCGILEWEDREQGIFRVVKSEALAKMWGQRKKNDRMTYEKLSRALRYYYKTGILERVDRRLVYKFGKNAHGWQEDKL
Conditions: protein: recombinant; tags: N-terminal GST; dsDNA, one strand shown. In a few lines: as §1

The target of a further assay is T12, ETV3 (Homo sapiens, UniProt P41162-2 1-143).
T12 sequence: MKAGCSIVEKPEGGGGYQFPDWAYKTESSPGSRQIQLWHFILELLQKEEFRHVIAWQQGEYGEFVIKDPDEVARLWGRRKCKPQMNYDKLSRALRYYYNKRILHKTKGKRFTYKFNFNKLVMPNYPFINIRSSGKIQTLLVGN
Conditions: protein: recombinant; tags: N-terminal GST; dsDNA, one strand shown. The essentials: as §1

A further assay concerns the target ETV6 (Homo sapiens, UniProt P41212 1-452). The conditions noted are these: protein: recombinant; tags: N-terminal GST; dsDNA, one strand shown. In a few lines:
as §1

Sequence of ETV6 (P41212 whole entry): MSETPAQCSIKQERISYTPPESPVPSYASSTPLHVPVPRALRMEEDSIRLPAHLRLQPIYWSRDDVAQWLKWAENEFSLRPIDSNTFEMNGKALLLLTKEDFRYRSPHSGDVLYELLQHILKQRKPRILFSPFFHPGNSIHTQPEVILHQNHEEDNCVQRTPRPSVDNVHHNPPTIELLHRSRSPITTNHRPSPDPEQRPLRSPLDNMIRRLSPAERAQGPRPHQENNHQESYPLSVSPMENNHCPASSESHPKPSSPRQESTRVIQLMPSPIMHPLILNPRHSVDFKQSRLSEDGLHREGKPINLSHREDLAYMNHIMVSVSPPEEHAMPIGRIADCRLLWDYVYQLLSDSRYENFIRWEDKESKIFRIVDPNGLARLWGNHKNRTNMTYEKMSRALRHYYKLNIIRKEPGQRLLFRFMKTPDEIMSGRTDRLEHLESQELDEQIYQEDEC
Sequence of ETV1 (P50549 whole entry): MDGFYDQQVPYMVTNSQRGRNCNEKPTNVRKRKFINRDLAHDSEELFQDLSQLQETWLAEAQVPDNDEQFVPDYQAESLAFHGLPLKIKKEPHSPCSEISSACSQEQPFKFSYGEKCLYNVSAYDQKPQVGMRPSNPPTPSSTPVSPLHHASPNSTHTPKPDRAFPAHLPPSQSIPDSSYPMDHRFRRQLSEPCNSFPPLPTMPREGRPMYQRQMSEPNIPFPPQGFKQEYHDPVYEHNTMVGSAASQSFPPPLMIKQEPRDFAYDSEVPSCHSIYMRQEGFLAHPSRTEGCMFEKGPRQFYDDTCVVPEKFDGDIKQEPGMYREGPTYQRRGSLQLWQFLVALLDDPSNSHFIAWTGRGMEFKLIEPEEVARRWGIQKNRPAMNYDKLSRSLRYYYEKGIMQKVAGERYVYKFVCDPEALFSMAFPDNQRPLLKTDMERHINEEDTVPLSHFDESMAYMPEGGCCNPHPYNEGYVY
Sequence of HSF1 (Q00613 whole entry): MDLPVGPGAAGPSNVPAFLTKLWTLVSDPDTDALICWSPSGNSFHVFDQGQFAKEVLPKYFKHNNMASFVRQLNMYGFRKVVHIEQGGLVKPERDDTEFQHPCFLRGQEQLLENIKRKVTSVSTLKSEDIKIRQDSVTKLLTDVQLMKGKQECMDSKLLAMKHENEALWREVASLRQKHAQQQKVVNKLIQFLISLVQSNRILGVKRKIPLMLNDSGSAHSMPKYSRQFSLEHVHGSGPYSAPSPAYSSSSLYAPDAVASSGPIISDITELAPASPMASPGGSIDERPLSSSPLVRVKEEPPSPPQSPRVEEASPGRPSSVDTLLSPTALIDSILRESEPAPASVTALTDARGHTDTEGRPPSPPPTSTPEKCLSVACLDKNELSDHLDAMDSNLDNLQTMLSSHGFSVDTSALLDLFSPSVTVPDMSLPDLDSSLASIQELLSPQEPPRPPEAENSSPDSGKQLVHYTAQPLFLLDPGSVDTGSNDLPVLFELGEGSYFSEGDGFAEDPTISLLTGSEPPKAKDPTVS
Sequence of CRX (O43186 whole entry): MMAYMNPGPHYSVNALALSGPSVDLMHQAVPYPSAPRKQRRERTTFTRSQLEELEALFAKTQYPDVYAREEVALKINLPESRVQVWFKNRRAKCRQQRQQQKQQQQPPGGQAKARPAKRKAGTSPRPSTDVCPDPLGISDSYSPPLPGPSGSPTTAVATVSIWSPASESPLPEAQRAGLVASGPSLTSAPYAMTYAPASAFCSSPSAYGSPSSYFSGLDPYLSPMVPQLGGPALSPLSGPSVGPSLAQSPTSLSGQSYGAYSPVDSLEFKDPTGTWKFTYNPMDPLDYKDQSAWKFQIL
Sequence of ETV5 (P41161 whole entry): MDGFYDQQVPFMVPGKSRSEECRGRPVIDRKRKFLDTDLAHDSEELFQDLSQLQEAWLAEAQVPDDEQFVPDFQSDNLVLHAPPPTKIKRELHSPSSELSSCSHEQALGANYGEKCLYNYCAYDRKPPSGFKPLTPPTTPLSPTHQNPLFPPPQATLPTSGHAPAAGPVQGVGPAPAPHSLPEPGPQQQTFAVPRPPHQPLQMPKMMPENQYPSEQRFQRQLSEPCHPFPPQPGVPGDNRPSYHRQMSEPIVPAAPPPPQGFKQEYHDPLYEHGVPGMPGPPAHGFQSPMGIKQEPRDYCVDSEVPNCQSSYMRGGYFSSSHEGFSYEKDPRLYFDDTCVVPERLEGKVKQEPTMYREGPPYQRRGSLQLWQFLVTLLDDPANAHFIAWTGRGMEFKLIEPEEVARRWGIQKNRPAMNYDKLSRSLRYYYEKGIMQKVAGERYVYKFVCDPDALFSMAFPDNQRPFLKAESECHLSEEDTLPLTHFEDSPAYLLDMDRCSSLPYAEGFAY
Sequence of ELF4 (Q99607 whole entry): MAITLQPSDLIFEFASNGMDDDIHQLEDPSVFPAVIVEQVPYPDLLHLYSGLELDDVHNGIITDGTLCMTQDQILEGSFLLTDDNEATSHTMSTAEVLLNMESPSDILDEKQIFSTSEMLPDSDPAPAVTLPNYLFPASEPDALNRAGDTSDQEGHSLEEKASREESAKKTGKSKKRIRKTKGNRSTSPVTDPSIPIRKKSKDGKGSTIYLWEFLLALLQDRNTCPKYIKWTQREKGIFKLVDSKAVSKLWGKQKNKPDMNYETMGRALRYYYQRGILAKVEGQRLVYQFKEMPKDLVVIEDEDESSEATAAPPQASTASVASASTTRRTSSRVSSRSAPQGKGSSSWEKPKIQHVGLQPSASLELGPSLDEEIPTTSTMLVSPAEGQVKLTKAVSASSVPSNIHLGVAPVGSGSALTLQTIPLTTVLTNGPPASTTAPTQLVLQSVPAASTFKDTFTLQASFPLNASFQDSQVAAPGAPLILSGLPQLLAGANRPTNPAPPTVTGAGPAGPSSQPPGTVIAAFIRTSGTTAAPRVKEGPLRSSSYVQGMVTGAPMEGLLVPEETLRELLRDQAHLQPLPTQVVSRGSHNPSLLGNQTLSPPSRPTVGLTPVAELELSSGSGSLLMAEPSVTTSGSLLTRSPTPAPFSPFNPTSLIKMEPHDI

For CCACTT, the binding signal was 2.3 fold enrichment (6-mer frequency, TF over GST control) with FEV; 1.99 fold enrichment (6-mer frequency, TF over GST control) with ETV5; 1.25 fold enrichment (6-mer frequency, TF over GST control) in the assay with HSF1; 1.63 fold enrichment (6-mer frequency, TF over GST control) with SPIC; 1.98 fold enrichment (6-mer frequency, TF over GST control) with ELF4; 1.77 fold enrichment (6-mer frequency, TF over GST control) with ELK4. Moreover, the binding signal in the assay with ETV2 was 1.91 fold enrichment (6-mer frequency, TF over GST control); with ELF3, 1.59 fold enrichment (6-mer frequency, TF over GST control); in the assay with CRX, 1.36 fold enrichment (6-mer frequency, TF over GST control); in the assay with ETV1, 1.95 fold enrichment (6-mer frequency, TF over GST control); with ERF it was 1.9 fold enrichment (6-mer frequency, TF over GST control); with ETV3L, 1.79 fold enrichment (6-mer frequency, TF over GST control). The binding signal in the assay with ETS2 is 1.84 fold enrichment (6-mer frequency, TF over GST control); in the assay with SPDEF it was 1.69 fold enrichment (6-mer frequency, TF over GST control); with ETV7, 1.78 fold enrichment (6-mer frequency, TF over GST control); with ELF5 it was 1.89 fold enrichment (6-mer frequency, TF over GST control); with ETV3, 1.97 fold enrichment (6-mer frequency, TF over GST control); with ETV6, 1.85 fold enrichment (6-mer frequency, TF over GST control).
